PubChem BioAssay (NCI)
This is part of a sample that, as a whole, favours compounds with a hit. Of some 79,000 tested, about 15% had one in any assay. A number with no mark means an inactive call. Activity calls are given as the source filed them. No stated cut-off is given here; in the data, active means growth inhibition above about 70%; inactive means the rest.

How the values were obtained:
[1] = NCI Yeast Anticancer Drug Screen. Data for the rad50 strain (AID 155);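 further: 0% = growth of vehicle-only cultures of the same strain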; conditions: S. cerevisiae rad50 strain growth inhibition; at 50.0 µM; stronger effect = higher value
Method in brief: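 Yeast carrying a defined DNA repair defect were exposed to test compounds, and growth was compared with vehicle-treated controls to give percent inhibition.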

[2] = NCI Yeast Anticancer Drug Screen. Data for the mec2-1 strain (AID 157); conditions: S. cerevisiae mec2-1 strain, at 50.0 µM, stronger effect = higher value
Method in brief: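 Cells of the genetically defined mec2-1 yeast strain are incubated with test compound. Inhibition of growth is calculated against vehicle-treated controls.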

[3] = NCI Yeast Anticancer Drug Screen. Data for the sgs1 mgt1 strain (AID 161);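 further: 0% = growth of cultures given vehicle only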; conditions: S. cerevisiae sgs1 mgt1 strain, at 50.0 µM, stronger effect = higher value
Method in brief: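 Read-out: growth inhibition vs vehicle controls. Cells: mutant yeast strain deficient in DNA damage repair.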

[4] = NCI Yeast Anticancer Drug Screen. Data for the cln2 rad14 strain (AID 165);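 further: 0% = growth equal to vehicle treated cultures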; conditions: S. cerevisiae cln2 rad14 strain, at 50.0 µM, stronger effect = higher value
Method in brief: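 The screen exposed genetically defined yeast (cln2 rad14) to test compounds and scored growth inhibition relative to vehicle-treated controls.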

[5] = NCI Yeast Anticancer Drug Screen. Data for the bub3 strain (AID 167); conditions: S. cerevisiae bub3 mutant strain, at 50.0 µM, stronger effect = higher value
Method in brief: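 Compounds were applied to a genetically altered yeast strain carrying a cell-cycle control defect. Growth inhibition was scored against vehicle-treated controls.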

[6] = NCI Yeast Anticancer Drug Screen. Data for the mlh1 rad18 strain (AID 175); conditions: S. cerevisiae mlh1 rad18 strain growth inhibition; at 50.0 µM; stronger effect = higher value
Method in brief: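 Compound-treated yeast growth, normalised to vehicle controls. Strain bears defined DNA repair mutations.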

SMILES | growth inhibition [1] | growth inhibition [2] | growth inhibition [3] | growth inhibition [4] | growth inhibition [5] | growth inhibition [6]
CN(C)c1nc2oc(-c3ccccc3)c(-c3ccccc3)c2c2nncn12 | 9.65% | 7.45% | 2.9% | 16.9% | 12.1% | -22.5%
CCc1c(-c2ccccc2)[nH]c(=S)c(C#N)c1C | -8.7% | -1.5% | 26.6% | 2.7% | -1.1% | -3.9%
CC1=NN(c2ccccc2C)C(=O)C1 | 2.05% | -27.8% | -5.1% | -2.6% | -27.9% | 8.1%
N#Cc1ccccc1NC(=O)C(=O)C(C(=O)c1ccccc1F)C1OC(=O)c2ccccc21 (stereo not given) | -1.1% | -10.8% | -5.25% | -5.5% | -16.2% | -2.4%
ONc1ncnc2[nH]cc(Br)c12 | 4% | -6.8% | -5.65% | 2.6% | -4.5% | 9.7%
COc1ccccc1N(CN1C(=O)CCC1C(=O)O)C(C)=O (stereo not given) | 9.2% | 10.4% | -4% | 7.25% | -9.1% | -37.9%
CCOC(=O)C1=C(O)C(=O)N(Cc2ccccc2)C1 | -4.65% | -29.6% | 14.3% | -0.7% | 49.5% | -23.8%
Clc1ccc(SCSc2ccc(Cl)cc2)cc1 | 16.8% | -7.35% | 6.5% | -33.5% | 6.45% | -0.85%
Cc1c(C)c(C)c(CN2CC(=O)c3ccccc3C2=O)c(C)c1C | 18% | 13.7% | 4% | 14.1% | 10.6% | 15.5%
CCOC(=O)c1c(O)csc1C | -7.75% | -6.35% | -7.45% | -14.2% | -6.05% | -8.15%
O=[N+]([O-])c1ccc(C2ON2c2ccccc2)cc1 (stereo not given) (tested in a mixture with another compound) | 3.95% | -1.45% | 20.7% | -9.7% | -7.4% | 25.6%
C=C1CC[C@H]2C(C)=CC[C@@H]3[C@H](OC(=O)[C@H]3CN(C)C)[C@@H]12 | 8.05% | -4.45% | 1.5% | 32.7% | 26.4% | 16.2%
O=C(O)C1CCC(=O)N1Cc1csc(-c2ccccc2)n1 (stereo not given) | -23.8% | -19.6% | -1.45% | -19.6% | -7.15% | 2.7%
Cn1cnc(=O)c2n[nH]nc21 | 3.95% | 16.6% | -1.1% | -1.45% | -11.4% | 0.65%
CCCOC(=O)Nc1cccc2ccccc12 | 0.65% | -9.3% | 12.5% | -62.4% | -21.8% | -17.2%
NC(=O)CN1CC(C2=C(O)CN(CC(N)=O)C2=O)=CC1=O | -23.9% | -8.6% | -10.1% | -43.5% | -6.35% | -9.2%
CC(C)(C)NCCCCCO | -11.8% | 17.6% | 16.1% | -8.35% | -5.7% | -16.1%
CN(C)CCNC(=O)c1cccc2c1Oc1cccc([N+](=O)[O-])c1O2 | -12.7% | -14.1% | -9.85% | 14.4% | -12.1% | -34.3%
Cc1nc(N(C)C)oc(=O)c1Cc1ccccc1 | -0.9% | 18.6% | 17.4% | -8.8% | 20.6% | 6.2%
Cc1ccc(NC(=O)OCC2CC3C=CC2C3)cc1NC(=O)OCC1CC2C=CC1C2 (stereo not given) | -21.2% | -14.3% | -14.8% | -6.8% | -3.25% | 3.7%

SMILES | growth inhibition [1] | growth inhibition [2] | growth inhibition [3] | growth inhibition [4] | growth inhibition [5] | growth inhibition [6]
c1ccc(-c2cc[c]([Sn]([c]3ccccc3)([c]3ccccc3)[c]3ccccc3)cc2)cc1 | 95.2% (active) | 98.5% (active) | 96.8% (active) | 99.2% (active) | 99% (active) | 98.2% (active)
N#CC(CCc1nc(N)nc(N)n1)(CCc1nc(N)nc(N)n1)c1ccccc1 | -6.7% | -19.1% | 1.9% | -45.7% | -1.2% | -14.9%
CC(=O)Oc1ccc(I)cc1C(=O)O | 5.7% | -29.4% | 1.25% | -12.7% | 6.75% | -11.8%
Cc1ccc(S(=O)(=O)NC(=O)C2(Br)S(=O)(=O)OCCOS2(=O)=O)cc1 | 1.25% | -28.4% | 6.1% | -54.9% | 24.6% | 12%
COC(=O)C(=O)C(C(=O)C(=O)Nc1nc(=S)[nH][nH]1)c1nc2ccc([N+](=O)[O-])cc2[nH]c1=O (stereo not given) | 36% | 20.6% | 11.1% | -17.6% | 22.4% | 18.9%
CC(=O)OC1CC(C(C)C)CCC1C (stereo not given) | 18.1% | 12.8% | 6.3% | 4.95% | -8.55% | 11.7%
NCCC(=O)O | 5.95% | 14.9% | -8.25% | 12.1% | -13.8% | 16.9%
CC(=O)Oc1ccc(-c2ccccc2)cc1 | 23.3% | 20.8% | 16% | 3.1% | 18% | 26.3%
[N-]=[N+]=NC12CC3CC4C5CC(CC41)CC2[C@H]5C3 | 13.1% | -5.35% | -6.1% | -0.55% | -17.1% | -14.4%
COc1ccc(CC(C)=C(C#N)C#N)cc1OC | -10.8% | -2.45% | -8.25% | 11.8% | -0.05% | -17.3%
Cc1ccc(N=c2cc(-c3ccccc3)oc3ccccc23)cc1 | 11.9% | -1.25% | 11.7% | 3.7% | 12.7% | 20.4%
CC(CCC(=O)CS(C)=O)C1CCC2C3CCC4CCCCC4(C)C3CCC12C (stereo not given) | 34.1% | -20.4% | 25.8% | 11.6% | -4% | 0.95%
CCOC(=O)c1c(C)c(=O)cnc2c(C#N)cnn12 | -4.55% | -6.75% | -6.8% | -33.2% | -1.4% | -8.35%
CCOC(=O)Oc1ccc(C(=O)Oc2ccccc2)cc1OC | 18.1% | 4.1% | 12.9% | -48.8% | 42.1% | 10%
CCCCOC(=O)c1ccc(NC(=O)Nc2ccc([N+](=O)[O-])cc2OC)cc1 | -24.2% | -11.1% | -17.6% | 50.7% | -0.8% | 6.05%
CCOC(=O)CCC1CCCO1 (stereo not given) | -3.6% | -19.1% | -19.9% | -4.8% | -6.85% | -1.05%
CCN(CC)CCN(CCN(CC)CC)c1c(OC)cccc1OC | 5.8% | -13.2% | 9.25% | -14.4% | 9.15% | 15.8%
COc1cc(C)c(C(=O)c2ccccc2NS(=O)(=O)c2ccc(C)cc2)cc1OC | 7.6% | -0.7% | -1.5% | 22.6% | -2.95% | 9.1%
CN(C)CCCC[N+](C)(C)Cc1ccc(C[N+](C)(C)CCCC[N+](C)(C)Cc2ccc(CCl)cc2)cc1 | -9.7% | -15% | -7.2% | -0.95% | -1.9% | -3.55%
CN(c1cn(C2CC[C@@H](CO)O2)c(=O)[nH]c1=O)C1CCCCC1 (stereo not given in full) | -35.8% | -13.4% | -58.4% | -6% | 5.35% | -41.5%
